{"source": "the supplement of paper PMC6555819", "assay_in_all_cases": "PBM binding z-score (relative to random genomic background probes); higher = stronger binding; sequences stand for … in GC…GCGATTGACAGCGTAGAATGAAGG", "key": {"[1]": {"system": "RARb homodimer (NR concentration 270 nM)", "outline": "(§1)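 Each nuclear receptor dimer, without ligand, was incubated for 1 h on custom Agilent 4×180K protein-binding microarrays. Binding was detected with antibodies against each partner (one per run), and scanned fluorescence was regression-normalized. The binding z-scores are referenced to random human genomic background probes.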"}, "[2]": {"system": "RARg:RXRa (NR concentration 270 nM, RXRa partner concentration 90 nM)", "outline": "as §1"}, "[3]": {"system": "RARg homodimer (NR concentration 270 nM)", "outline": "as §1"}, "[4]": {"system": "RXRa DBDmut IVT, anti-RXR (DBD mutation: RXRa K156A/R161A, NR concentration 90 nM)", "outline": "as §1"}, "[5]": {"system": "RXRa homodimer (NR concentration 180 nM)", "outline": "as §1"}, "[6]": {"system": "THRa:RXRa (NR concentration 90 nM, RXRa partner concentration 90 nM)", "outline": "as §1"}, "[7]": {"system": "THRa homodimer (NR concentration 90 nM)", "outline": "as §1"}, "[8]": {"system": "VDR homodimer (NR concentration 270 nM)", "outline": "as §1"}}}
{"sequence": "CCTCACGGGTCACTGACAGGTTATAGCATTTGGA", "values": [{"measurement": "PBM binding z-score", "setting": "[1]", "result": 3.33}, {"measurement": "PBM binding z-score", "setting": "[2]", "result": 5.64}, {"measurement": "PBM binding z-score", "setting": "[3]", "result": 4.5}, {"measurement": "PBM binding z-score", "setting": "[4]", "result": 1.81}, {"measurement": "PBM binding z-score", "setting": "[5]", "result": 4.65}, {"measurement": "PBM binding z-score", "setting": "[6]", "result": 2.77}, {"measurement": "PBM binding z-score", "setting": "[7]", "result": 0.669}, {"measurement": "PBM binding z-score", "setting": "[8]", "result": 1.02}]}
{"sequence": "AATACAAGGTCACTAGGCCAGAGTAGGTACGAAT", "values": [{"measurement": "PBM binding z-score", "setting": "[1]", "result": 4.18}, {"measurement": "PBM binding z-score", "setting": "[2]", "result": 5.73}, {"measurement": "PBM binding z-score", "setting": "[3]", "result": 6.29}, {"measurement": "PBM binding z-score", "setting": "[4]", "result": 3.29}, {"measurement": "PBM binding z-score", "setting": "[5]", "result": 5.53}, {"measurement": "PBM binding z-score", "setting": "[6]", "result": 3.95}, {"measurement": "PBM binding z-score", "setting": "[7]", "result": 2.4}, {"measurement": "PBM binding z-score", "setting": "[8]", "result": 2.75}]}
{"sequence": "TCGAGTAGGTTACCAAGGGGGCATTCAGCTTTCT", "values": [{"measurement": "PBM binding z-score", "setting": "[1]", "result": 1.98}, {"measurement": "PBM binding z-score", "setting": "[2]", "result": 4.64}, {"measurement": "PBM binding z-score", "setting": "[3]", "result": 1.87}, {"measurement": "PBM binding z-score", "setting": "[4]", "result": 1.26}, {"measurement": "PBM binding z-score", "setting": "[5]", "result": 1.98}, {"measurement": "PBM binding z-score", "setting": "[6]", "result": 2.16}, {"measurement": "PBM binding z-score", "setting": "[7]", "result": 0.891}, {"measurement": "PBM binding z-score", "setting": "[8]", "result": 2.16}]}
{"sequence": "TCTTGTAGATCAACAGGAGGTTATGAAAGATCGA", "values": [{"measurement": "PBM binding z-score", "setting": "[1]", "result": 0.222}, {"measurement": "PBM binding z-score", "setting": "[2]", "result": 0.765}, {"measurement": "PBM binding z-score", "setting": "[3]", "result": 0.211}, {"measurement": "PBM binding z-score", "setting": "[4]", "result": 0.368}, {"measurement": "PBM binding z-score", "setting": "[5]", "result": 0.889}, {"measurement": "PBM binding z-score", "setting": "[6]", "result": 0.76}, {"measurement": "PBM binding z-score", "setting": "[7]", "result": -0.681}, {"measurement": "PBM binding z-score", "setting": "[8]", "result": -0.167}]}
{"sequence": "CCTAATGGGCCAAGGTCATTGATCAGTCAAAGCA", "values": [{"measurement": "PBM binding z-score", "setting": "[1]", "result": 3.46}, {"measurement": "PBM binding z-score", "setting": "[2]", "result": 3.94}, {"measurement": "PBM binding z-score", "setting": "[3]", "result": 3.82}, {"measurement": "PBM binding z-score", "setting": "[4]", "result": 1.91}, {"measurement": "PBM binding z-score", "setting": "[5]", "result": 3.73}, {"measurement": "PBM binding z-score", "setting": "[6]", "result": 3.4}, {"measurement": "PBM binding z-score", "setting": "[7]", "result": 2.52}, {"measurement": "PBM binding z-score", "setting": "[8]", "result": 3.34}]}
{"sequence": "TGAATGAGGTTAAAGATCAGGGAGCGTGGCGTCG", "values": [{"measurement": "PBM binding z-score", "setting": "[1]", "result": 0.534}, {"measurement": "PBM binding z-score", "setting": "[2]", "result": 1.95}, {"measurement": "PBM binding z-score", "setting": "[3]", "result": 0.676}, {"measurement": "PBM binding z-score", "setting": "[4]", "result": 0.869}, {"measurement": "PBM binding z-score", "setting": "[5]", "result": 3.86}, {"measurement": "PBM binding z-score", "setting": "[6]", "result": 2.43}, {"measurement": "PBM binding z-score", "setting": "[7]", "result": 0.271}, {"measurement": "PBM binding z-score", "setting": "[8]", "result": -0.0422}]}
{"sequence": "CCTGCTAGGTCATGGTCAGCTTATCTACAGTATG", "values": [{"measurement": "PBM binding z-score", "setting": "[1]", "result": 3.15}, {"measurement": "PBM binding z-score", "setting": "[2]", "result": 3.67}, {"measurement": "PBM binding z-score", "setting": "[3]", "result": 4.7}, {"measurement": "PBM binding z-score", "setting": "[4]", "result": 1.86}, {"measurement": "PBM binding z-score", "setting": "[5]", "result": 3.01}, {"measurement": "PBM binding z-score", "setting": "[6]", "result": 2.97}, {"measurement": "PBM binding z-score", "setting": "[7]", "result": 1.52}, {"measurement": "PBM binding z-score", "setting": "[8]", "result": 0.201}]}
